This passage reports cell viability results from the supplement of paper PMC12808144.

Each structure is given as a SMILES string. A number with no mark means an inactive call.

One test relates to Mel-DCC-11-R. Kind of test: cell viability relative to DMSO control (fraction of DMSO control); higher = less cytotoxic, active = 0.8 or less. The following applies: 1 µM; 120 h; vemurafenib co-treatment 0 µM. Here is the method: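 Same 315-drug TargetMol library at 1 µM in duplicate, 120 h, ATPlite luminescence normalised to DMSO controls, on the vemurafenib-resistant subline Mel-DCC-11-R cultured alone or with 8 µM vemurafenib co-treatment (Mel-DCC-11-R + V).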
On to `C=C1C[C@@H]2[C@H](CC[C@]3(C)C(=O)CC[C@@H]23)[C@@]2(C)C=CC(=O)C=C12` [Exemestane], for which the cell viability is 1.09.
The same measure, in the same setting: for `Cl.N[C@@H]1C[C@H]1c1ccccc1` [Tranylcypromine (2-PCPA) hydrochloride] the value was 0.9; for `C[C@]12CCC(=O)C(O)=C1CC[C@@H]1[C@@H]2CC[C@]2(C)C(=O)CC[C@@H]12` [Formestane], 0.922.
On the same count and under the same terms, for `O=C(O)CCCc1ccc(N(CCCl)CCCl)cc1` [Chloroambucil] the value was 0.906; for `Cc1ncc(CNC(=O)N(CCCl)N=O)c(N)n1.Cl` [Nimustine Hydrochloride], 1.1.
Regarding `CCC1(c2ccc(N)cc2)CCC(=O)NC1=O` (stereo not given) [Aminoglutethimide], the cell viability is 1.08.
Consider `CC(O)(CS(=O)(=O)c1ccc(F)cc1)C(=O)Nc1ccc(C#N)c(C(F)(F)F)c1` (stereo not given) [Bicalutamide], for which the cell viability was 1.02.
Still for that read-out and setting: for `C[C@]12CC[C@@H]3c4ccc(OC(=O)N(CCCl)CCCl)cc4CC[C@H]3[C@@H]1CC[C@@H]2OP(=O)([O-])[O-].[Na+].[Na+]` [Estramustine phosphate sodium] the value was 1.01.
Same read-out and setting: for `COc1cc([C@@H]2c3cc4c(cc3[C@H](O)[C@H]3COC(=O)[C@H]23)OCO4)cc(OC)c1OC` [Podophyllotoxin] the value was 0.575 (active); for `Cn1cc(C2=C(c3cn(C4CCN(Cc5ccccn5)CC4)c4ccccc34)C(=O)NC2=O)c2ccccc21` [Enzastaurin], 1.06.
Same read-out and setting: for `N[C@@H](Cc1ccc(N(CCCl)CCCl)cc1)C(=O)O` [Melphalan] the value was 1.17.
For `NCCCNCCSP(=O)(O)O` [Amifostine], the cell viability was 0.934.
`O.O=P1(N(CCCl)CCCl)NCCCO1` (stereo not given) [Cyclophosphamide monohydrate]: the cell viability is 0.857.
As for `Cl.Cn1c(CCCC(=O)O)nc2cc(N(CCCl)CCCl)ccc21` [Bendamustine hydrochloride], the cell viability was 0.822.
Same read-out and setting: for `CNC(=O)Oc1ccccc1OC(C)C` [Propoxur] the value was 0.827.
For the compound `O=P1(NCCCl)OCCCN1CCCl` (stereo not given) [Ifosfamide], the cell viability was 0.968.
The same measure, in the same setting: for `COC(=O)Nc1nc2ccccc2[nH]1` [Carbendazim] the value was 0.917; for `C/C=C(\C)C(=O)N[C@@H](c1ccccc1)[C@@H](O)C(=O)O[C@H]1C[C@@]2(O)[C@@H](OC(=O)c3ccccc3)[C@@H]3[C@]4(OC(C)=O)CO[C@@H]4C[C@H](O)[C@@]3(C)C(=O)[C@H](OC(C)=O)C(=C1C)C2(C)C` [Cephalomannine], 0.99; for `CCC1=C[C@H]2CN3CCc4c([nH]c5ccccc45)[C@](C(=O)OC)(C2)[C@H]13` [Catharanthine], 0.906.
For `C[C@]12CC[C@H]3[C@@H](CC[C@@]45O[C@@H]4C(O)=C(C#N)C[C@]35C)[C@@H]1CC[C@@H]2O` [Trilostane], the cell viability was 1.03.

Staying with this test, now noted: 1 µM; 120 h; vemurafenib co-treatment 8 µM.
On to `C=C1C[C@@H]2[C@H](CC[C@]3(C)C(=O)CC[C@@H]23)[C@@]2(C)C=CC(=O)C=C12` [Exemestane], for which the cell viability was 1.13.
Same read-out and setting: for `Cl.N[C@@H]1C[C@H]1c1ccccc1` [Tranylcypromine (2-PCPA) hydrochloride] the value was 0.694 (active).
The same measure, in the same setting: for `C[C@]12CCC(=O)C(O)=C1CC[C@@H]1[C@@H]2CC[C@]2(C)C(=O)CC[C@@H]12` [Formestane] the value was 1.02.
The same measure, in the same setting: for `O=C(O)CCCc1ccc(N(CCCl)CCCl)cc1` [Chloroambucil] the value was 1.11.
Turning to `Cc1ncc(CNC(=O)N(CCCl)N=O)c(N)n1.Cl` [Nimustine Hydrochloride], the cell viability is 0.991.
The same measure, in the same setting: for `CCC1(c2ccc(N)cc2)CCC(=O)NC1=O` (stereo not given) [Aminoglutethimide] the value was 1.04.
The same measure, in the same setting: for `CC(O)(CS(=O)(=O)c1ccc(F)cc1)C(=O)Nc1ccc(C#N)c(C(F)(F)F)c1` (stereo not given) [Bicalutamide] the value was 1.12; for `C[C@]12CC[C@@H]3c4ccc(OC(=O)N(CCCl)CCCl)cc4CC[C@H]3[C@@H]1CC[C@@H]2OP(=O)([O-])[O-].[Na+].[Na+]` [Estramustine phosphate sodium], 1.11; for `COc1cc([C@@H]2c3cc4c(cc3[C@H](O)[C@H]3COC(=O)[C@H]23)OCO4)cc(OC)c1OC` [Podophyllotoxin], 0.407 (active).
Same read-out and setting: for `Cn1cc(C2=C(c3cn(C4CCN(Cc5ccccn5)CC4)c4ccccc34)C(=O)NC2=O)c2ccccc21` [Enzastaurin] the value was 1.24; for `N[C@@H](Cc1ccc(N(CCCl)CCCl)cc1)C(=O)O` [Melphalan], 1.11.
In the case of `NCCCNCCSP(=O)(O)O` [Amifostine], the cell viability is 1.21.
On the same count and under the same terms, for `O.O=P1(N(CCCl)CCCl)NCCCO1` (stereo not given) [Cyclophosphamide monohydrate] the value was 1.03.
Still for that read-out and setting: for `Cl.Cn1c(CCCC(=O)O)nc2cc(N(CCCl)CCCl)ccc21` [Bendamustine hydrochloride] the value was 1.04; for `CNC(=O)Oc1ccccc1OC(C)C` [Propoxur], 0.985.
The same measure, in the same setting: for `O=P1(NCCCl)OCCCN1CCCl` (stereo not given) [Ifosfamide] the value was 1.
In the case of `COC(=O)Nc1nc2ccccc2[nH]1` [Carbendazim], the cell viability was 1.05.
As for `C/C=C(\C)C(=O)N[C@@H](c1ccccc1)[C@@H](O)C(=O)O[C@H]1C[C@@]2(O)[C@@H](OC(=O)c3ccccc3)[C@@H]3[C@]4(OC(C)=O)CO[C@@H]4C[C@H](O)[C@@]3(C)C(=O)[C@H](OC(C)=O)C(=C1C)C2(C)C` [Cephalomannine], the cell viability was 0.638 (active).
The same measure, in the same setting: for `CCC1=C[C@H]2CN3CCc4c([nH]c5ccccc45)[C@](C(=O)OC)(C2)[C@H]13` [Catharanthine] the value was 0.983; for `C[C@]12CC[C@H]3[C@@H](CC[C@@]45O[C@@H]4C(O)=C(C#N)C[C@]35C)[C@@H]1CC[C@@H]2O` [Trilostane], 1.05.
